{"source": "PubChem BioAssay AID651813", "about": "(National Center for Advancing Translational Sciences (NCATS), 2012)", "note": "“And” between values parts separate entries of the source, which are not always exact repeats. Equal entries are not always repeated. Screen size: about 2,100 compounds; about 1,100 (52%) were called active. Not shown: some 27% with an inconclusive outcome. Calls come from the whole dose curve; as a rule, active = well fitted inhibition curve with a large enough effect; inconclusive = small, poorly fitted or top-dose-only effect; inactive = no such curve, though single readings can be large or run the other way. So high a share suggests a set chosen from earlier hits. This is one part of the list. Potency is the fitted concentration of half-maximal effect."}
{"biological_target": "DNA dC->dU-editing enzyme APOBEC-3G (Homo sapiens) (UniProt Q9HC16)", "sequence (Q9HC16 whole entry, looked up)": "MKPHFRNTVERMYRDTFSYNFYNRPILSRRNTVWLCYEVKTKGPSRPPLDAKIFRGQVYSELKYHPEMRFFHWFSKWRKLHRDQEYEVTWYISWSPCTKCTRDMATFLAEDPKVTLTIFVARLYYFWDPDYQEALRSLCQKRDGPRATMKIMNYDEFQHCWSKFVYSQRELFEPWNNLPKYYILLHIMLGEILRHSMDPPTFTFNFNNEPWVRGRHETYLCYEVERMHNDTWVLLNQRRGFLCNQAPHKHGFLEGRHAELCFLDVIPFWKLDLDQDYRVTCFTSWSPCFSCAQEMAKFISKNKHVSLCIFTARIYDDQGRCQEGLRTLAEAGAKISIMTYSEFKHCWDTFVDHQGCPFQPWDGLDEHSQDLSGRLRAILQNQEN", "test": "qHTS for inhibitors of Vif-A3G interactions: Cherry picks counterscreen;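 note: hits raise yellow fluorescence by blocking Vif-driven A3G-eYFP degradation; nearly all actives have a fitted effect of over 70% in size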;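 for max response: max response given as percent of control signal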", "details": "HeLa A3G-eYFP + Vif (tagged APOBEC3G with the HIV-1 protein that degrades it), eYFP fluorescence, 24 h", "description": "The recent discovery and characterization of host restriction factors, which provide a potent defense to invading retroviruses, has provided new targets for antiviral drug development. APOBEC3G (A3G) and APOBEC3F (A3F) are potent cytidine deaminases that block HIV-1 replication; HIV-1 expresses the Vif protein, which counteracts A3G and A3F by binding to them and inducing their proteasomal degradation. The Vif-A3G and Vif-A3F interactions provide two potential targets for development of small molecules which can interfere with the ability of Vif to degrade A3G or A3F. […] To identify inhibitors that can interfere with Vif mediated degradation of A3G and A3F, we have developed Hela cell lines that stably express A3G or A3F tagged with eYFP at the C-terminal end (A3G-eYFP or A3F-eYFP, respectively) and Vif. In the absence of an inhibitor, Vif induces degradation of A3G-eYFP and A3F-eYFP, and the cells are not fluorescent. In the presence of an inhibitor, it is expected that Vif will be unable to degrade A3G-eYFP and/or A3F-eYFP, resulting in an increase in yellow fluorescence. In this counterscreen assay, Vif A3G was screened against the cherry picks ordered from the MLSMR. NIH Chemical Genomics Center [NCGC] NIH Molecular Libraries Probe Centers Network [MLPCN] MLPCN Grant: MH093245 Assay Submitter (PI): Vinay Pathak, National Cancer Institute\nA3G-Vif cells were harvested from T225 flask and resuspended in phenol free OPTI-MEM medium with 5% FBS. Then 5 uL of 140,000 cells/mL resuspended cells was dispensed into each well of low base Aurora COC 1,536-well plates (black walled, clear bottom) using a Multidrop Combi dispenser. After overnight culture at 37 deg C with 5% CO2, a total of 23 nL of compounds at 5 selected concentrations from the NPC or positive control (2 mM stock of MG132) in DMSO was transferred to each well of the assay plate using a pintool (Kalypsys, San Diego, CA), and the plates were further incubated at 37 deg C with 5% CO2 for 24 hours. After that, the plates were measured on Acumen Explorer (TTP Lab Tech). The fluorescence was detected by 488 nm/Ex and […]."}
{"smiles": "Cn1c2ccccc2c2ccc3c(c21)C(=O)C=CC3=O", "max response": "10.2% (inactive)"}
{"smiles": "COc1ccccc1-c1c(C#N)c(N)nc2c1CCc1ccccc1-2", "Potency": "6.27 µM (active)"}
{"smiles": "CCN1/C(=C/C=C2/SC(=Nc3cccc4ncccc34)N(C)C2=O)Sc2ccccc21", "Potency": "4.11 µM (active)"}
{"smiles": "CCN(C)c1ccc(/C=C/c2ccnc3ccccc23)cc1", "Potency": "18.4 µM (active)"}
{"smiles": "CCOC(=O)c1cnc(-n2nc(C)cc2C)nc1NNc1nc(-c2ccccc2)cc(-c2ccccc2)n1", "max response": "18.7% (inactive)"}
{"smiles": "O=C(NCCc1ccccc1Cl)c1ccc(Cn2c(=O)c3cccn3c3cccnc32)cc1", "Potency": "14.6 µM (active)"}
{"smiles": "Cc1ccc(CNC(=O)c2cccc3c2C(=O)c2ccc(N4CCC(C)CC4)cc2S3(=O)=O)cc1", "max response": "-0.215% (inactive)"}
{"smiles": "CCOC(=O)c1c(CN(CC)CC)n(-c2ccccc2)c2ccc(O)cc12", "max response": "2.24% (inactive)"}
{"smiles": "CN(C)S(=O)(=O)c1ccc2c(c1)/C(=C/c1cc3c([nH]1)CCCC3)C(=O)N2", "Potency": "2.8 µM (active)"}
{"smiles": "COc1cc(OC)cc(C(=O)N/N=C/c2ccc(OC)c(COc3ccc4ccccc4c3)c2)c1", "Potency": "15.8 µM (active)"}
{"smiles": "COc1ccccc1N1CCN(c2ncnc3c2oc2ccccc23)CC1", "Potency": "3.14 µM (active)"}
{"smiles": "O=C(NC1CC1)c1cccc2c1C(=O)c1ccc(N3CCC(Cc4ccccc4)CC3)cc1S2(=O)=O", "Potency": "20.6 µM (active)"}
{"smiles": "COc1cc(/C=C(\\C#N)c2nc3ccccc3s2)ccc1OCC(=O)Nc1ccccc1", "Potency": "15.8 µM (active)"}
{"smiles": "COc1ccccc1N1CCN(C(=O)c2ccc3ncsc3c2)CC1", "Potency": "17.7 µM (active)"}
{"smiles": "Cc1cc(/C=C/c2ccnc3ccccc23)ccc1N(C)C", "Potency": "14.6 µM (active)"}
{"smiles": "Cc1ccc2oc(/N=C(\\N)NC(=O)C(C)(C)C)nc2c1", "max response": "-19% (inactive)"}
{"smiles": "COC1=C/C(=C/c2c(N)n3nc(-c4ccc(C)cc4)sc3nc2=O)C=CC1=O", "Potency": "20.6 µM (active)"}
{"smiles": "CN(C)c1ccc(/C=C/c2ccnc3ccccc23)cc1C=O", "Potency": "5.17 µM (active)"}
{"smiles": "Fc1cccc(F)c1/C=N/NC(=S)Nc1cccnc1", "max response": "-2.63% (inactive)"}
{"smiles": "Cn1cc(C2=C(c3ccc(Cl)cc3Cl)C(=O)NC2=O)c2ccccc21", "Potency": "2.06 µM (active) and 8.2 µM (active)"}
{"smiles": "Cc1cc(C)c(C(=O)N(CCN(C)C)CC2CCCN(Cc3ccccc3F)C2)o1", "note": "(stereo unspecified)", "max response": "0.428% (inactive)"}
{"smiles": "O=C(C(=O)N1CCN(c2ccccc2Cl)CC1)c1c[nH]c2ccccc12", "max response": "-13.1% (inactive)"}
{"smiles": "CCC(=O)Nc1nonc1-c1nc2ccccc2n1Cc1ccccc1", "Potency": "14 µM (active)"}
{"smiles": "CCc1nnc(NC(=O)CSc2nnc(-c3ccccc3O)n2-c2ccc(C)cc2C)s1", "Potency": "6.27 µM (active)"}
{"smiles": "CC(=O)c1cccc(-c2ccnc3c2CC(C(=O)Nc2ccc(Cl)cc2)O3)c1", "note": "(stereo unspecified)", "Potency": "12.5 µM (active)"}
{"smiles": "COc1ccc(N/C=C/C(=O)c2cc(OC)c(OC)c(OC)c2)cc1", "Potency": "0.886 µM (active)"}
{"smiles": "COc1ccc(-c2n[nH]c3c2CN(C(=O)c2ccc(OC)c(OC)c2)CC3)cc1", "Potency": "9.94 µM (active)"}
{"smiles": "Cc1ccc(-c2nc(SCCOc3ccccc3C)n3[nH]c(=O)cc3n2)cc1", "max response": "23% (inactive)"}
{"smiles": "Oc1sc(C=Nc2ccc(F)cc2)c2ccccc12", "Potency": "8.2 µM (active)"}
{"smiles": "CC(C)(C)NCC(=Cc1ccccc1)C(=O)c1ccccc1", "max response": "-3.58% (inactive)"}
{"smiles": "O=[N+]([O-])c1ccc(N/N=C/C=C/c2ccco2)cc1", "Potency": "18.4 µM (active)"}
{"smiles": "Cc1ccc2c(c1)sc(-c1ccc(N(C)C)cc1)[n+]2C", "Potency": "2.91 µM (active)"}
{"smiles": "Nc1ccccc1C=C1Cc2ccccc2C1=O", "Potency": "7.31 µM (active)"}
{"smiles": "CCN(CC)c1ccc2cc(-c3nc(-c4ccc(Cl)cc4Cl)cs3)c(=O)oc2c1", "max response": "34.3% (inactive)"}
{"smiles": "CN(C)c1ccc(/C=N/NC(=O)c2ccccc2Cl)cc1", "Potency": "4.98 µM (active)"}
{"smiles": "Cc1[nH]c2ccccc2c1/C=C/c1ccc2ccccc2n1", "Potency": "16.4 µM (active)"}
{"smiles": "Cc1ccc(C2NC(=O)c3ccccc3N2)s1", "note": "(stereo unspecified)", "Potency": "12.5 µM (active)"}
{"smiles": "O=C(O)c1cccc(-c2ccc(/C=N/Nc3ccc([N+](=O)[O-])cc3)o2)c1", "Potency": "14.6 µM (active)"}
{"smiles": "CC(=Nc1ccccc1)C1=C(O)C(Cc2ccccc2)NC1=O", "note": "(stereo unspecified)", "Potency": "0.396 µM (active)"}
{"smiles": "CC(C)C1C(=O)N(Cc2cn(CCC3OCCCO3)nn2)CCS(=O)(=O)N1Cc1ccc(-c2cccc(CO)c2)cc1", "note": "(stereo unspecified)", "max response": "-8.99% (inactive)"}
{"smiles": "O=C(NCc1cccc(C(F)(F)F)c1)c1cccc2c1C(=O)c1ccc(N3CCC(Cc4ccccc4)CC3)cc1S2(=O)=O", "Potency": "23.1 µM (active)"}
{"smiles": "Oc1cccc(Nc2nc(O)c(/C=C3\\C=Nc4ccccc43)s2)c1", "Potency": "20.6 µM (active)"}
{"smiles": "CN(C)c1ccc(/C=C/c2ccnc3ccc(Br)cc23)cc1", "Potency": "2.06 µM (active)"}
{"smiles": "COc1ccc(C(=O)c2sc3nc(C)cc(-c4cccs4)c3c2N)cc1", "Potency": "20.6 µM (active)"}
{"smiles": "Cc1c(CCCl)c(Cl)n2c(nc3ccccc32)c1C#N", "Potency": "9.94 µM (active)"}
{"smiles": "COc1cc(OC)c(/C=C/c2ccnc3ccccc23)c(OC)c1", "Potency": "7.31 µM (active)"}
